PubChem BioAssay (NCI)
The panel holds about 83,000 compounds, 20% with a hit somewhere; the sample as a whole holds those more often.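 Note: values are percent growth. 100 is the growth of untreated cells, values between 100 and 0 indicate rising inhibition; between -100 and 0 indicates cell death.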 Unmarked numbers belong to inactive results. Calls of active or inactive are those of the source. Rule for the calls: active = growth percent below 10; inactive = the rest.

Tests used:
Assay in all cases: NCI-60 one-dose screen, 48 h (100 = growth as untreated, 0 = no growth, -100 = all killed)
Details in all cases: 10 µM unless noted
DU-145 prostate = system: DU-145 prostate
K-562 leukemia = system: K-562 leukemia
MALME-3M melanoma = system: MALME-3M melanoma
MDA-MB-231 breast = system: MDA-MB-231 breast
RXF 393 renal = system: RXF 393 renal
SF-268 CNS = system: SF-268 CNS
SF-295 CNS = system: SF-295 CNS
SF-539 CNS = system: SF-539 CNS
UACC-257 melanoma = system: UACC-257 melanoma
HCT-15 colon = system: HCT-15 colon
HT29 colon = system: HT29 colon
SNB-75 CNS = system: SNB-75 CNS
SNB-19 CNS = system: SNB-19 CNS
PC-3 prostate = system: PC-3 prostate
SK-MEL-5 melanoma = system: SK-MEL-5 melanoma
UACC-62 melanoma = system: UACC-62 melanoma
LOX IMVI melanoma = system: LOX IMVI melanoma
SK-MEL-28 melanoma = system: SK-MEL-28 melanoma
U251 CNS = system: U251 CNS
M14 melanoma = system: M14 melanoma

| SMILES | growth (DU-145 prostate) | growth (K-562 leukemia) | growth (MALME-3M melanoma) | growth (MDA-MB-231 breast) | growth (RXF 393 renal) | growth (SF-268 CNS) | growth (SF-295 CNS) | growth (SF-539 CNS) | growth (UACC-257 melanoma) | growth (HCT-15 colon) | growth (HT29 colon) | growth (SNB-75 CNS) | growth (SNB-19 CNS) | growth (PC-3 prostate) | growth (SK-MEL-5 melanoma) | growth (UACC-62 melanoma) | growth (LOX IMVI melanoma) | growth (SK-MEL-28 melanoma) | growth (U251 CNS) | growth (M14 melanoma) |
| --- | --- | --- | --- | --- | --- | --- | --- | --- | --- | --- | --- | --- | --- | --- | --- | --- | --- | --- | --- | --- |
| OC(c1ccccc1)(c1ccccc1)C(F)(F)F | 109% | 99.7% | 122% | 101% | 120% | 82.8% | 107% | 101% | 104% | 107% | 103% | 111% | 113% | 88.4% | 109% | 102% | 105% | 117% | – | – |
| COc1ccc(CNCCCN2C(=O)c3ccc4c5c(ccc(c35)C2=O)C(=O)N(CCCNCc2ccc(OC)c(OC)c2OC)C4=O)c(OC)c1OC | -96% (active) | -49.1% (active) | -78.5% (active) | -53.1% (active) | -91.9% (active) | -88.4% (active) | -76.8% (active) | -80.1% (active) | -97.5% (active) | -63.7% (active) | -76.4% (active) | – | -79.5% (active) | -71.9% (active) | -97.9% (active) | -78.4% (active) | -84.7% (active) | -92.9% (active) | -94.2% (active) | – |
| CCCCCCC(=O)C(C)C | 106% | 94.9% | 89.2% | 111% | 101% | 105% | 101% | 104% | 92.8% | 102% | 109% | 95.1% | 107% | 100% | 101% | 107% | – | 113% | 98.6% | – |
| O=C(Nc1ccc(Cl)cn1)C1(c2ccccc2)CCCCC1 | 86.5% | 67.1% | 112% | 87.7% | -1.25% (active) | 108% | 110% | 96.7% | 109% | 112% | 85.6% | 106% | 106% | 104% | 91.6% | 94.4% | 101% | 105% | 97.5% | – |
| OCCN1CCCN(CCCN2c3ccccc3Sc3ccc(C(F)(F)F)cc32)CC1 | 78.8% | 2.61% (active) | 44.5% | 64.9% | 47% | 64.9% | 31% | 67.2% | – | 61.6% | 8.24% (active) | 50.4% | – | 57.2% | 36.3% | -46.3% (active) | 49% | 30.7% | 33.6% | – |
| COc1cc(C(=O)Nc2ccc(N(C)C)cc2)cc(OC)c1OC | 107% | 42.8% | 80.6% | 96.4% | 95.7% | 99.1% | 91.7% | 96.1% | – | 73.3% | 86.2% | 74.9% | – | 91.4% | 89.9% | 82% | 93.3% | 81.9% | 95.4% | 89.8% |
| CCCCCCCCC(=O)Nc1ccc(O)cc1 | 103% | 91.2% | 87.7% | 92.1% | 101% | 92% | 101% | 88.9% | – | 94.6% | 94.2% | 76.8% | 112% | 83.2% | 96.7% | 92.1% | 84.8% | 99.7% | 91.4% | 107% |
| CCOc1ccc(Br)cc1/C=C(\C#N)c1ccc([N+](=O)[O-])cc1 | 80.4% | 80.6% | 62.2% | 61.2% | 66.7% | 60.9% | 76.5% | 81.1% | – | – | 87.1% | 22.1% | – | 71.2% | 81.8% | 91.7% | 87.8% | 58.6% | 67.3% | 101% |
| CSc1nc(N)n2nccc2n1 | 117% | 96.6% | 95.3% | 100% | 112% | 118% | 95.7% | – | – | 108% | 102% | 78.5% | 99.7% | 93.5% | 98.8% | 98.6% | 97.4% | 98.5% | – | 101% |
| CC1(C)N=C(N)N=C(N)N1c1cccc(CCCCOc2ccccc2)c1 | 27.6% | 16.2% | 43.1% | 46.8% | 50.2% | 27.2% | – | 34.1% | 28.7% | 58.5% | 11.3% | 60.8% | 32.4% | -6.9% (active) | 17.9% | 20.8% | 15.9% | 39.3% | 11.4% | 23.6% |
| CCOC(=O)C(C)C(C)(O)c1ccccc1 (stereo not given) | 110% | 100% | 84.2% | 103% | 103% | 98.6% | 103% | 105% | – | 108% | 106% | 87.5% | – | 99.9% | 102% | 97.4% | 93.8% | 101% | 107% | 96.3% |
| COC(=O)c1cc(=O)nc(N/N=C/c2ccccc2O)s1 | 111% | 78.8% | 82.5% | 83.8% | 99.7% | 88.1% | 81.4% | 106% | – | 70.4% | 92.9% | 110% | 95.3% | 86.3% | 91.6% | 94.8% | 82.3% | 101% | – | – |
| CCOC(=O)c1csc(-c2ccc(COC(=O)c3ccccc3)o2)n1 | 130% | 102% | 95.8% | 107% | 106% | 118% | 84.4% | 107% | – | 96% | 104% | 92% | 97.5% | 96.6% | 98.2% | 102% | 110% | 101% | – | 106% |
| CC(C)C(=O)c1ccc(Cl)s1 | 106% | 91.5% | 82.8% | 105% | 105% | 102% | 99.3% | 107% | – | 97.5% | 120% | 80.9% | – | 103% | 92.8% | 100% | 91% | 111% | 99.2% | – |
| O=C(NC(=S)NNC(=S)NNc1ccccc1)c1ccccc1 | 98% | 9.51% (active) | 25.5% | 78.2% | 62.8% | 59.5% | 6.98% (active) | 25.5% | – | 54% | 81.2% | 4.67% (active) | – | 32.6% | 25.4% | 25.2% | 48.3% | 59.3% | 48% | 71.7% |
| Cn1c2ccccc2c2ccccc21 | 106% | 89.3% | 101% | 108% | 111% | 103% | – | 108% | 94.8% | 107% | 104% | 85.5% | 98.3% | 105% | 105% | 101% | 95.8% | 102% | 96.5% | 99.3% |
| CC(Br)c1nc2ccccc2cc1C(N)=O (stereo not given) | 102% | 90.9% | 101% | 118% | 109% | 104% | – | 103% | 119% | 98.9% | 105% | 88.3% | 105% | 103% | 104% | 93.7% | 85.6% | 107% | 97.9% | 109% |
| COC(=O)[C@H](Cc1cn(C)cn1)NC(=O)[C@@H](NC(=O)Nc1cc(C(F)(F)F)cc(C(F)(F)F)c1)C(C)(C)C | -92.3% [100 µM] (active) | -12.5% [100 µM] (active) | -86.9% [100 µM] (active) | -89.6% [100 µM] (active) | -87.4% [100 µM] (active) | -90.4% [100 µM] (active) | – | -84.4% [100 µM] (active) | -74.2% [100 µM] (active) | 70.5% [100 µM] | -66.9% [100 µM] (active) | -55.1% [100 µM] (active) | -91.6% [100 µM] (active) | -92.9% [100 µM] (active) | -67.4% [100 µM] (active) | -88.5% [100 µM] (active) | -86.6% [100 µM] (active) | -92.3% [100 µM] (active) | -89.9% [100 µM] (active) | -85.2% [100 µM] (active) |
